Sampled rows, rich in hits. Any-hit rate of the full collection: about 2.4%.
D2 ag-1 = activates the human D2 dopamine receptor | P14416 | DiscoveRx PathHunter D2 beta-arrestin, luminescence, 90 min; 100% = 57 uM dopamine signal | activation, % (test concentration not listed) | 360,000 compounds, 0.084% hits; in the data active = activation above about 40%; inconclusive = between about 15% and that limit
Target sequence (P14416 whole entry, looked up): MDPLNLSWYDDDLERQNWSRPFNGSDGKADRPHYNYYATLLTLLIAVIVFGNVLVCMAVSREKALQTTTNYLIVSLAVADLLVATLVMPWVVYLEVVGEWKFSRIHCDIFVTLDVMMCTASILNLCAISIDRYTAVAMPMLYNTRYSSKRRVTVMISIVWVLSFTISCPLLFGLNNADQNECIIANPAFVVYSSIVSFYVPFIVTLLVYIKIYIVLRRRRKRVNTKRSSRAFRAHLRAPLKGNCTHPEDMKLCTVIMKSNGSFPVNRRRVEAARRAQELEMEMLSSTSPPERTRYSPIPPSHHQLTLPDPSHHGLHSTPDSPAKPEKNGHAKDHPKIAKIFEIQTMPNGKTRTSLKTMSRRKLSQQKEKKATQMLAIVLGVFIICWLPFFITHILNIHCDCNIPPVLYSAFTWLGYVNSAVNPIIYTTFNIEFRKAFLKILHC
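DiscoveRx PathHunter D2 beta-arrestin cells (2,100/well) attached overnight, then compound-stimulated 90 min at 37 C in HBSS/10 mM HEPES/0.1% Tween-20 buffer; beta-galactosidase complementation read by luminescence after 1 h at ambient temperature. Dopamine 57 uM final (EC100) as control.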
D2 ag-2 = activates the human D2 dopamine receptor | P14416 | HEK293 T-REx D2 cells, calcium flux agonist mode | activation, % at 2 µM | 340,000 compounds, 0.53% hits;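 active = activation over 3 SD above normal in the single-dose calcium agonist read, cut at about 30% in these data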
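Tetracycline-induced HEK293 T-REx cells with force-coupled D2 receptor, plated overnight at 30 C, loaded with no-wash calcium dye. After a 10 s baseline, compound was pin-added and calcium flux read kinetically for 180 s; calcium rises flagged agonists.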
D2 PAM-1 = human D2 receptor positive allosteric modulation; AID 624464; P14416; 360,000 compounds, 0.23% hits; DiscoveRx D2 beta-arrestin cells, luminescence, 90 min; 100% = 57 uM dopamine signal; potentiation, % (test concentration not listed); in the data active = potentiation above about 50%; inconclusive = mostly about 30% to 49%
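D2 cells co-treated with compound plus 50 nM dopamine (EC20) for 90 min at 37 deg C to detect potentiation. Beta-arrestin recruitment was read as enzyme-fragment luminescence after 1 h at ambient temperature. Full response was set by 57 uM dopamine.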
D2 antagonist = D2 dopamine receptor (human) antagonism. P14416. HEK293 TREx D2 cells, calcium flux, dopamine EC80. inhibition, % at 10 µM. 340,000 compounds, 2% hits. AID 485344; in the data active = inhibition above about 30%; inactive = below that, where a call was filed
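Measurement of antagonist activity uses fluorescent calcium dye in inducible HEK293 T-REx D2 cells: 10 s baseline, compound addition with 180 s read, EC80 dopamine addition with a further 180 s read.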
D2 PAM-2 = D2 dopamine receptor (human) potentiation; P14416; HEK293 T-REx D2, calcium flux, EC20 dopamine potentiation; potentiation, % at 10 µM; 340,000 compounds, 0.34% hits;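 active = potentiation over 3 SD above the plate norm, cut at about 30% in these data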
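Cells plated with tetracycline inducer and held overnight at 30 C; calcium dye loaded 30–90 min at room temperature; baseline taken, compound added and read 180 s; EC20 dopamine then added and read 180 s.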
A number is an active result; . = inactive; ? = inconclusive; / = not tested or not shown; ! = a repeat was not active.

SMILES	D2 ag-1	D2 ag-2	D2 PAM-1	D2 antagonist	D2 PAM-2
Cc1nc2scc(C)n2c(=O)c1S(=O)(=O)N1CCN(c2ccccc2)CC1	.	.	.	32	.
COc1ccc(CCNc2ncnc3c2nnn3C)cc1OC	/	.	/	/	.
CC(=O)Nc1ccc(NC(=O)C2CCCN2S(=O)(=O)c2ccc3c(c2)CCCC(=O)N3)cc1 (stereo not given)	/	.	/	/	.
C/C(=N\OC(=O)Nc1ccc(Cl)cc1)c1ccc(F)c(F)c1	.	.	.	41.1	.
Cc1ccc(S(=O)(=O)N2CCN(C(=O)COC(=O)CNC(=O)c3ccccc3)CC2)c(C)c1	.	.	.	33	.
CC1=CC(C)(C)Nc2ccc(OC(=O)CCN3C(=O)c4ccccc4C3=O)cc21	?	.	131	.	.
C=CCN(c1ccccc1C(=O)O)S(=O)(=O)c1ccc(C)cc1	.	.	.	.	.
COc1ccc(/C=N/NC(=O)c2cc(-c3ccccc3OC)nc3ccccc23)cc1COC(C)=O	.	.	.	.	.
Cc1cccc(NC(=O)C2CCN(c3cnccn3)CC2)c1	/	.	/	/	.
CCCCCCN(C(=O)CCCCCN1C(=O)NC(c2ccc(-c3ccccc3)cc2)C(C(=O)OCc2ccccc2)=C1C)C(C(=O)NCCCC)c1ccccn1 (stereo not given)	/	.	/	31	.
CN(CCC#N)C(=O)COC(=O)c1ccc(Cl)cc1O	.	.	.	46.6	.
Cc1c(C(=O)Nc2ccc(S(=O)(=O)Nc3ncccn3)cc2)oc2ccccc12	.	.	.	46.1	.
CSc1ncccc1C(=O)OCc1c(F)cccc1Cl	.	.	.	.	30
N/C(=N\OC(=O)c1ccc2ccccc2c1)c1ccccn1	?	.	.	.	.
COc1cc(Nc2nc3c(S(=O)(=O)c4cccc(Cl)c4)nnn3c3ccsc23)cc(OC)c1	/	.	/	/	.
O=C(CCS(=O)(=O)c1cccc2nsnc12)N1CCN(Cc2ccc3c(c2)OCO3)CC1	.	36	.	.	.
Cc1ccn2c(=O)c(C(=O)NCCc3ccc(S(N)(=O)=O)cc3)c(O)nc2c1	/	.	/	/	.
Cc1ccc(C(=O)NCCn2cc(SCC(=O)Nc3cc(C)on3)c3ccccc32)cc1	.	.	.	32	.
C[N+]1(CC(=O)Nc2ccc(F)cc2)CCN(C(=O)c2ccco2)CC1	.	.	.	.	43
Clc1ccc(OCc2nc(-c3ccc(-n4cccc4)cc3)no2)cc1	/	.	/	/	.
COc1cc(C(=O)OC(C)CN2CCOCC2)cc(OC)c1OC (stereo not given)	.	.	.	40!	.
CCC(=O)N1CCc2cc(S(=O)(=O)N3CCCC3)ccc21	.	.	.	.	.
CCc1ccc(N(CC(=O)NC(C)(C)CC)C(=O)CCC(=O)Nc2nccs2)cc1	.	.	.	.	.
COc1ccccc1NC(=S)NC(=O)Cc1ccc(Cl)cc1	.	.	.	52.3	.
NC(N)=N/N=C/c1ccc(OS(=O)(=O)c2ccccc2)cc1	.	.	.	30	.
SMILES	D2 ag-1	D2 ag-2	D2 PAM-1	D2 antagonist	D2 PAM-2
COc1ccc(OC)c(NC(=O)CN2C(=O)COc3ccc(S(=O)(=O)NC4CCCC4)cc32)c1	/	.	/	/	/
N#CCSCC(=O)Nc1ccc(Br)cc1	.	.	.	.	.
COc1ccc(N2CCN(C(=O)c3ccccc3)CC2)c([N+](=O)[O-])c1	.	.	.	.	.
CCN1CCN(c2sc(S(=O)(=O)CC)nc2S(=O)(=O)c2ccc(C)cc2)CC1	.	/	.	/	/
O=C(OCCN1C(=O)c2cccc3c(N4CCOCC4)ccc(c23)C1=O)c1cc(Cl)cc(Cl)c1	/	48	/	.	.
C(=Nc1ccc(Nc2ccccc2)cc1)c1ccc2ccccc2c1	.	.	52.0	.	.
CCOC(=O)c1sc(/N=C/c2c(O)ccc3ccccc23)cc1C	.	.	.	31	.
COc1ccc(N2C(=O)C(CC(=O)Nc3ccccc3)N(Cc3ccc4c(c3)OCO4)C2=O)cc1 (stereo not given)	.	.	.	43.0	.
O=C1N/C(=N\S(=O)(=O)Cc2ccccc2)S/C1=C/c1cc([N+](=O)[O-])ccc1O	.	59	.	31	.
NS(=O)(=O)c1ccc(CCNC(=O)COC(=O)CCN2C(=O)C3CC=CCC3C2=O)cc1 (stereo not given)	.	.	.	.	.
CCNC(=S)NC1CC2CCC(C1)N2Cc1ccccc1 (stereo not given)	.	.	.	57.0	.
Oc1ccc(Cl)cc1C=Nc1ccccc1Br	.	.	.	.	.
COc1cc(NC(=O)C2CCC(=O)N2S(=O)(=O)c2ccc(C)cc2)cc(OC)c1 (stereo not given)	.	.	.	.	.
O=C(Nc1ccc(S(=O)(=O)N2CCCC2)cc1)c1ccc(CN2CCOCC2)cc1	.	.	.	.	.
Cc1nc2cc(-c3ccccc3)nn2c(C)c1CCC(=O)N1CCN(c2ccccn2)CC1	/	.	/	36	.
O=C(CSc1nc(C2CC2)nc2ccccc12)N1c2ccccc2Sc2ccc(C(F)(F)F)cc21	.	.	59.9	.	.
COc1cc(CO)ccc1Oc1nnnn1-c1ccc(C(N)=O)cc1	.	.	.	31	.
CCc1nnc(NC(=O)c2ccc(COc3ccccc3)o2)s1	.	.	.	.	.
CNc1snc(C)c1C(=O)OCC(=O)N(C)Cc1ccccc1	?	.	.	35	.
COc1ccc2[nH]c(C(=O)N3CCNCC3)cc2c1OC	.	.	.	.	.
COc1ccc(Br)cc1C1Nc2ccccc2C(=O)N1NC(=O)c1ccncc1 (stereo not given)	.	.	.	.	30
O=C(N/N=C/c1cn(-c2ccccc2)nc1-c1cc2ccccc2o1)c1ccccc1Br	.	.	.	.	.
COc1ccc2c(c1)-c1nc(NC(=O)c3ccco3)sc1CC2	.	.	.	.	.
O=C(NCC(O)c1ccc([N+](=O)[O-])cc1)Nc1ccccc1 (stereo not given)	.	.	.	.	.
COc1ccc(C2CCc3cc4c(cc3C2=NO)OCO4)cc1OC (stereo not given)	.	/	.	/	/
CCC1(c2ccccc2)SC(=O)NC1=O (stereo not given)	.	/	.	/	/
CC1=C/C(=N\OS(=O)(=O)c2ccccc2)C(C)=CC1=O	?	.	79.4	.	.
OC1(c2ccccc2)CCN(Cc2ccccc2)C2CCCCC21 (stereo not given)	.	.	.	38	.
COc1ccc(NC(=S)N2CCN(c3ccccn3)CC2)cc1	.	.	.	.	.
